Mtb hypoxia inh: PubChem AID 1159583. fluorescence inhibition, % (test concentration not listed). M. tuberculosis hypoxia-regulated fluorescent reporter, fluorescence. actives 0.1% (n = 300,000); in the data active = fluorescence inhibition mostly above about 23%, no sharp cut-off; inactive = mostly below about 17%
SSB-PriA inh: inhibitors of Klebsiella pneumoniae PriA binding to SSB C-terminal tail, primary screen, biochemical, AlphaScreen | AlphaScreen SSBct-PriA binding, biotinylated peptide | inhibition, % at 33 µM | actives 0.6% (n = 430,000) | AID 1272365, 2023; in the data active = inhibition mostly above about 37%, no sharp cut-off; inactive = mostly below about 20%;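 also: plate controls were negative control peptide for no effect and reference peptide for full effect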
PfHsp40 yeast: rescue of yeast from PfHsp40 toxicity, primary screen, S. cerevisiae, ATP luminescence. actives 0.68% (n = 340,000). growth rescue, % at 12.5 µM. S. cerevisiae expressing PfHsp40, growth rescue; in the data active = growth rescue above about 28%, passing the limit was not always enough;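 also: yeast W303a lacking pdr1 and pdr3 grown in galactose medium; growth measured after three days at 30 °C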
VHR inh abs: VHR1 phosphatase inhibitors, primary screen, biochemical, absorbance, uHTS; Dual specificity protein phosphatase 3 (Homo sapiens), P51452; recombinant VHR phosphatase, pNPP absorbance; inhibition, % at 13.3 µM; actives 0.52% (n = 290,000); AID 1654, 2009; in the data active = inhibition above about 50%
Target sequence (P51452 whole entry, looked up): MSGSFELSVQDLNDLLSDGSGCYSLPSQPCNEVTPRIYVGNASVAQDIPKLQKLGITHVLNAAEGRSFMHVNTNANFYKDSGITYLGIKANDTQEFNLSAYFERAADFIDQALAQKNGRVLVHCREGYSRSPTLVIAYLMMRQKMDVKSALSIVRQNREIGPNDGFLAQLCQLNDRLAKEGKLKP
Sa ugtP lethal: growth inhibition of ugtP-null S. aureus, primary screen, RN4220 ugtP deletion, OD600; 16 h; growth inhibition, % (no concentration beside the values); actives 0.54% (n = 330,000); in the data active = growth inhibition above about 68%;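 also: plate controls were untreated wells for no effect and antibiotic for full effect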
Sa RN4220 lethal: growth inhibition of S. aureus RN4220, primary screen, OD600 | 16 h | inhibition, % (no concentration beside the values) | actives 0.33% (n = 330,000); in the data active = inhibition above about 85%;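 also: plate controls were untreated cells for no effect and reference antibiotic for full effect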
Starred values were filed as active, the others as inactive; nt = no result shown. An excerpt weighted towards active compounds, which were near 1.8% of everything screened.

SMILES | Mtb hypoxia inh | SSB-PriA inh | PfHsp40 yeast | VHR inh abs | Sa ugtP lethal | Sa RN4220 lethal
CCN(CC)CCCNc1nc2cc(OC)c(OC)cc2c2nc(-c3ccccc3)nn12 | 72* | 18 | 0 | 9 | -8 | 18
C/C(=C/C(=O)O)C(=O)Nc1sc2c(c1C#N)CCCC2 | nt | 5 | nt | nt | nt | nt
O=C(NCCCn1ccnc1)C(=O)NCC1OCCCN1S(=O)(=O)c1ccc(Cl)cc1 (configuration not stated) | -5 | -9 | -1 | -13 | 5 | 2
COc1ccccc1C=NN=C(N)c1ccccn1 | 8 | 21 | nt | nt | 12 | 1
CCN1CCN(CC(=O)N2CCN(c3ccccc3)CC2)C(=O)C1=O | nt | -13 | nt | nt | nt | nt
CC(=NNC(=O)c1ccc(NS(=O)(=O)c2cccs2)cc1)c1ccccn1 | 16 | 39* | nt | nt | -5 | 7
O=C(Nn1c(COc2ccccc2)nc2ccccc2c1=O)C(Cl)(Cl)Cl | 12 | -6 | 0 | 2 | 100* | 100*
Cc1ccc(S(=O)(=O)Nc2nc3ccc(S(C)(=O)=O)cc3s2)cc1 | 2 | 40* | 0 | 10 | 1 | 5
Cc1ccc([C@@H]2CC=C(C(=O)O)[C@H](c3ccc(C(C)(C)C)cc3)N2S(=O)(=O)c2ccc(C)cc2)cc1 | -1 | 2 | 0 | nt | -1 | 45
CC(C(=O)N/N=C/c1ccc(N(C)C)c(Br)c1)N(c1ccccc1)S(C)(=O)=O (configuration not stated) | nt | nt | -1 | 50* | nt | nt
C[C@H]1CS(=O)(=O)N(c2ccc(S(=O)(=O)N3CCCc4ccccc43)cc2)C1=O | nt | -21 | nt | nt | nt | nt
COc1ccc(-c2csc3ncnc(N4CCN(S(=O)(=O)c5ccc(C(C)=O)cc5)CC4)c23)cc1 | -5 | -7 | 3 | nt | 0 | 7
O=[N+]([O-])c1ccc(CS(=O)c2ccccc2)cc1 (configuration not stated) | nt | -1 | 0 | nt | nt | nt
C=CCc1cc(C(=O)N2CCCCC2)ccc1O | 0 | -5 | -1 | -2 | 9 | 6
Cc1cccc(-c2nc3c(c(SCC(=O)N4CCOCC4)n2)COC(C)(C)C3)c1 | -3 | -2 | 0 | 60* | 4 | 3
Cc1cc(Nc2ccc(NC(=O)Cc3c[nH]c4ccccc34)cc2)nc(N2CCCC2)n1 | nt | 45* | nt | nt | nt | nt
CCCCc1ccc(N2C(=O)[C@@H]3C(CC(N)=O)NC4(C(=O)Nc5ccc(F)cc54)[C@@H]3C2=O)cc1 (some centres not stated) | 7 | 7 | 1 | 51* | -5 | 7
COCC(=O)Nc1cc(C)cn(Cc2c(F)cccc2Cl)c1=O | nt | -4 | -1 | 31 | nt | nt
O=C(Nc1nnc(-c2ccccc2Cl)o1)c1ccc(S(=O)(=O)N2CCCCCC2)cc1 | -5 | 0 | nt | 21 | 96* | 100*
O=C(CCc1csc(NC(=O)c2ccc(Cl)cc2)n1)NCc1cccnc1 | nt | -14 | nt | nt | nt | nt
Cc1cc(C(=O)Nc2nc(-c3ccccn3)cs2)c(C)s1 | nt | 62 | nt | nt | nt | nt
CC/C(=N\NC(=O)c1ccccc1O)c1c(O)n(C2CCCCC2)c(=O)[nH]c1=O | nt | nt | 0 | -14 | nt | nt
CCOC(=O)C1CCN(c2c(C(=O)c3ccccc3)cnc3ccc(CC)cc23)CC1 | 1 | 2 | 1 | 9 | 94* | 39
CCC1CCCCN1CCCNC(=O)C1CCCN(c2ncnc3c2nc2n3CCCCC2)C1 (configuration not stated) | 5 | -1 | 1 | 57* | 3 | 1
O=C1NC(=S)NC1=Cc1ccc(Cl)cc1Cl | 23 | 5 | 1 | nt | 12 | 9
SMILES | Mtb hypoxia inh | SSB-PriA inh | PfHsp40 yeast | VHR inh abs | Sa ugtP lethal | Sa RN4220 lethal
COc1ccc(S(=O)(=O)N2CCc3ccccc3C2)cc1 | -2 | -5 | -2 | 51* | -9 | 5
CCOc1ccccc1NC1=NCC(=O)N1Cc1ccc(F)cc1 | 9 | -4 | -1 | 53* | 5 | 2
O=C(Cc1ccc(Br)cc1)N1CCOCC1 | 15 | -8 | 36* | 18 | 8 | 5
O=C(CCl)N1c2ccccc2Oc2ccc3ccccc3c21 | 26 | 16 | 0 | nt | 99* | 90*
Cc1cc(NC(=O)CON=Cc2ccc3c(c2)OCO3)ccc1Br | 3 | -3 | nt | nt | 3 | 1
COc1ccccc1C1=NN(C(=O)c2onc(-c3ccccc3Cl)c2C)C(c2ccco2)C1 (configuration not stated) | nt | -3 | nt | nt | nt | nt
CC(C)(C)OC(=O)N1CC=C2C(C#N)=C(N)C(C#N)(C#N)[C@H](c3cccnc3)[C@H]2C1 | 2 | 2 | 1 | 8 | -4 | 7
CCCCn1c(N)c(N(CCOC)C(=O)CSCc2cccc(C)c2)c(=O)[nH]c1=O | 3 | 49* | nt | nt | 6 | 3
c1nc(SCc2ccc3c(c2)OCO3)c2c3c(sc2n1)CCCCC3 | nt | -11 | nt | nt | nt | nt
O=C(CNC(=O)c1cccc(F)c1)OCC(=O)N1CCCCC1 | 0 | -16 | -1 | 51* | 3 | 3
CCN(CC)S(=O)(=O)c1ccc(N2CCOCC2)c(NC(=O)C(=O)c2c(-c3ccccc3)cc3ccccn23)c1 | 17 | -16 | 130* | 23 | -14 | 21
COc1ccc(Cl)cc1/C=C/c1ccc2cccc(O)c2n1 | -5 | -4 | 0 | -2 | 47 | 41
CCOC(=O)N1CCN(S(=O)(=O)c2ccc(C(=O)NNc3nc4c(C)cc(C)cc4s3)cc2)CC1 | -9 | -6 | nt | 11 | -1 | 14
COc1ccc(-c2nonc2NC(=O)C(C)C)cc1OC | nt | -9 | nt | nt | nt | nt
O=[N+]([O-])c1ccc(O)c(C=Nc2ccc3nc(-c4ccccc4)[nH]c3c2)c1 | 14 | 16 | 0 | -10 | 66 | 88*
COc1cccc2sc(OC3CN(C(=O)OC(C)(C)C)C3)nc12 | nt | 10 | nt | nt | nt | nt
O=C(COc1ccc(-n2cccn2)nn1)NC1CCCCC1 | nt | -9 | nt | nt | nt | nt
O=S(=O)(c1ccc(Cl)c(Cl)c1)N1CCn2c(nc3ccccc32)C1 | nt | -12 | nt | nt | nt | nt
Cc1ccc(C=NNC(=O)Cn2nccc2C)o1 | 0 | -9 | nt | nt | -2 | -2
COc1ccccc1C1CCN(c2cc(O)ccc2[N+](=O)[O-])CC1 | 2 | 24 | 124* | 36 | 1 | -8
CC1(C)CC(NS(=O)(=O)c2ccc(Cl)cc2)CC(C)(C)N1 | 8 | -8 | -1 | 54* | 5 | 0
O=C(NCCOc1cc(N2CCOCC2)ncn1)Nc1ccccc1 | nt | -7 | nt | nt | nt | nt
COC(=O)C1Cc2ccccc2CN1C(=O)CCl (configuration not stated) | 25 | -1 | 41* | 17 | 0 | -1
O=[N+]([O-])c1ccc2c(c1Nc1ccc(Br)cc1)=NC1(CCCCC1)N=2 | nt | 28 | nt | nt | nt | nt
Cc1ccc(NC(=O)c2ccccc2C(=O)O)cc1Br | nt | 5 | nt | nt | nt | nt
CCc1ccc(NP(=O)(Oc2ccccc2F)Oc2ccccc2F)cc1 | 12 | -3 | 43* | 2 | -21 | -7
CC(=O)c1cccc(NC(=O)c2onc(C)c2Cl)c1 | 6 | 115* | -1 | 11 | 3 | 2
CSc1ccccc1C(=O)Nc1cc(C)nn1-c1nc2c(cnn2-c2ccc(F)cc2)c(=O)[nH]1 | nt | 41* | nt | nt | nt | nt
NS(=O)(=O)c1ccc(Nc2ccccc2)c([N+](=O)[O-])c1 | 10 | -8 | 0 | 32 | 4 | 4

Bioassay records from PubChem BioAssay.
